Measurements taken from PubChem BioAssay (Tox21).
Where “and” joins values, the source holds several entries; their conditions need not be identical. Equal entries are not always repeated. Inconclusive results are not listed. Where a call stands in place of a potency, no number is given. Values without a mark were called inactive. Calls of active or inactive are those of the source. Unless noted, calls follow the shape of the dose curve; as a rule, active = well fitted curve in the direction sought with a large enough effect in the repeat runs; inconclusive = weak or mixed curves; inactive = no such curve, though single readings can be large; an effect the other way counts as inactive or inconclusive.

Experiments:
[1] = qHTS assay to identify aromatase inhibitors - cell viability counter screen (AID 743084);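 also: cells stimulated with testosterone during compound exposure; nearly all actives have a fitted effect of over 55% in size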
[2] = molecular target: Aryl hydrocarbon receptor (Homo sapiens) (UniProt P35869); test: qHTS assay to identify small molecule that activate the aryl hydrocarbon receptor (AhR) signaling pathway (AID 743085); also: nearly all actives have a fitted effect of over 15% in size; also: potency is read from the fitted curve at half-maximal effect;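 as to activation: HG2L7.5c1 human HepG2 liver cells with stably integrated DRE-driven firefly reporter; series mostly up to about 70 µM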
In short: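 Compounds were tested in HepG2 hepatocellular carcinoma cells harbouring a stably integrated luciferase gene under control of 20 DREs. Increased reporter signal after 24 h treatment at 37C was taken as AhR activation.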

[3] = qHTS assay to identify small molecule that activate the aryl hydrocarbon receptor (AhR) signaling pathway - cell viability counter screen (AID 743086);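 also: HepG2 liver cells carrying the AhR DRE luciferase reporter; series mostly up to about 70 µM; nearly all actives have a fitted effect of over 45% in size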
In short: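 HepG2-AhR-luc (HG2L7.5c1) cells, 4000/well, were preincubated 5 h at 37C, exposed to compound in qHTS format for 24 hr at 37C, then given CellTiter-Fluor for 30 min; viability was read as fluorescence in the reporter wells.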

[4] = molecular target: Peroxisome proliferator-activated receptor gamma (Homo sapiens) (UniProt P37231); test: qHTS assay to identify small molecule agonists of the peroxisome proliferator-activated receptor gamma (PPARg) signaling pathway (AID 743094; active = well fitted activation curve with a large enough effect in the signal ratio in the repeat runs, not every such curve was filed as active; the % refers to the signal ratio)
In short: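 Agonist activity was taken from a beta-lactamase reporter (FRET substrate, 1 h at room temperature) in HEK293H cells carrying a PPARg UAS-bla construct. Compounds in DMSO were incubated 17 h at 37C after a 5 h cell pre-incubation.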

[5] = molecular target: Peroxisome proliferator-activated receptor gamma (Homo sapiens) (UniProt P37231); test: qHTS assay to identify small molecule antagonists of the peroxisome proliferator-activated receptor gamma (PPARg) signaling pathway (AID 743191; calls by dose curve; also: series mostly up to about 63 µM; nearly all actives have a fitted effect of over 30% in size)
In short: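 GeneBLAzer PPARg UAS-bla HEK293H cells carrying a UAS-driven beta-lactamase reporter were plated at 3000 cells/well, preincubated 5 h at 37C, then given compound for 17 h at 37C; LiveBLAzer B/G FRET substrate was read after 1 h at room temperature.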

[6] = qHTS assay to identify small molecule antagonists of the peroxisome proliferator-activated receptor gamma (PPARg) signaling pathway - cell viability counter screen (AID 743194); settings: Potency: co-treated with 50 nM rosiglitazone unless noted; also: nearly all actives have a fitted effect of over 55% in size
In short: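 PPARg-UAS-bla HEK293H cells were plated, rested 5 h at 37 C, then treated with compounds plus rosiglitazone (50 nM final) for 17 h at 37 C; viability was then read by CellTiter-Glo luminescence after 30 min at room temperature.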

[7] = qHTS assay for small molecule agonists of the antioxidant response element (ARE) signaling pathway (AID 743202; active = well fitted activation curve with a large enough effect in the signal ratio in the repeat runs, not every such curve was filed as active; the % refers to the signal ratio)
In short: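 Following a 16 h, 37 C exposure of reporter HepG2 cells (ARE-driven beta-lactamase, 2,000 cells/well) to compounds, FRET substrate was applied for 2 h at room temperature and fluorescence intensity recorded.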

[8] = qHTS assay for small molecule agonists of the antioxidant response element (ARE) signaling pathway - cell viability counter screen (AID 743203; calls by dose curve; also: nearly all actives have a fitted effect of over 55% in size)
In short: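 Viability counter screen: CellTiter-Glo luminescence, read after 30 min at room temperature, in ARE-bla HepG2 wells. Compound exposure lasted 16 h at 37C/5% CO2, following a 5 h pre-incubation of the cells after plating.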

[9] = qHTS assay for small molecule activators of the heat shock response signaling pathway - cell viability counter screen (AID 743209); also: nearly all actives have a fitted effect of over 50% in size
In short: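 Cytotoxicity counter screen run in the same wells as the heat-shock bla reporter assay: HeLa HSE-bla cells, 5 h compound exposure at 37 C, viability read by CellTiter-Glo luminescence.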

[10] = qHTS assay for small molecule activators of the heat shock response signaling pathway (AID 743210; active = well fitted activation curve with a large enough effect in the signal ratio in the repeat runs, with a control signal flat, not every such curve was filed as active; the % refers to the signal ratio; also: series mostly up to about 63 µM)
In short: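 Heat shock element–beta-lactamase HeLa reporter cells; qHTS with compounds for 5 h at 37 C; detection by FRET substrate fluorescence after 2.5 h at RT.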

[11] = qHTS assay to identify small molecule agonists of the peroxisome proliferator-activated receptor delta (PPARd) signaling pathway - cell viability counter screen (AID 743211); also: nearly all actives have a fitted effect of over 55% in size
In short: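 Counter screen for cytotoxicity run in parallel with the PPARd reporter screen. Beta-lactamase reporter HEK293H cells exposed to compounds 17 h; ATP-based CellTiter-Glo luminescence quantified viability.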

[12] = qHTS assay to identify small molecule antagonists of the peroxisome proliferator-activated receptor delta (PPARd) signaling pathway - cell viability counter screen (AID 743213); also: nearly all actives have a fitted effect of over 50% in size
In short: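 In this counter screen, HEK293H cells carrying a UAS-beta-lactamase reporter are co-treated with test compounds and 300 nM L165041 (final) for 17 h at 37 C; cell viability is quantified by CellTiter-Glo luminescence.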

[13] = molecular target: Peroxisome proliferator-activated receptor delta (Homo sapiens) (UniProt Q03181); test: qHTS assay to identify small molecule antagonists of the peroxisome proliferator-activated receptor delta (PPARd) signaling pathway (AID 743215; active = well fitted inhibition curve with a large enough effect in the signal ratio in the repeat runs, not every such curve was filed as active; the % refers to the signal ratio;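 also: cells stimulated with agonist L165041 at 300 nM final during compound exposure; series mostly up to about 62 µM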)
In short: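 Agonist L165041 (300 nM final) added with compound to PPARd-bla HEK293H UAS-bla reporter cells; 17 h incubation at 37 C. Read-out: LiveBLAzer FRET substrate, 2 h at room temperature, fluorescence intensity.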

[14] = molecular target: Bile acid receptor (Homo sapiens) (UniProt Q96RI1); test: qHTS assay to identify small molecule antagonists of the farnesoid-X-receptor (FXR) signaling pathway (AID 743217; active = well fitted inhibition curve with a large enough effect in the signal ratio in the repeat runs, not every such curve was filed as active; the % refers to the signal ratio)
In short: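 Antagonist mode: chenodeoxycholic acid at 50 uM final stimulates a UAS-driven beta-lactamase reporter in HEK 293T FXR-bla cells during 16 h, 37C compound exposure. Read-out is FRET substrate fluorescence after 2 h at room temperature.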

[15] = qHTS assay to identify small molecule agonists of the farnesoid-X-receptor (FXR) signaling pathway - cell viability counter screen (AID 743218); also: nearly all actives have a fitted effect of over 45% in size
In short: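 Viability counter screen in the same wells: CellTiter-Glo luminescence, 30 min room-temperature incubation, measured after the beta-lactamase read. Cells were GeneBLAzer FXR-UAS-bla HEK 293T, compound-treated 16 h at 37C.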

[16] = molecular target: Bile acid receptor (Homo sapiens) (UniProt Q96RI1); test: qHTS assay to identify small molecule agonists of the farnesoid-X-receptor (FXR) signaling pathway (AID 743220; active = well fitted activation curve with a large enough effect in the signal ratio in the repeat runs, not every such curve was filed as active; the % refers to the signal ratio)
In short: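 FXR-UAS-bla HEK 293T cells carrying a UAS-driven beta-lactamase reporter were plated for 5 h at 37C/5% CO2, then exposed to DMSO-dissolved Tox21 10K compounds for 16 h at 37C. A LiveBLAzer B/G FRET substrate was loaded for 2 h at room temperature before fluorescence reading.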

[17] = qHTS assay to identify small molecule antagonists of the farnesoid-X-receptor (FXR) signaling pathway - cell viability counter screen (AID 743221; active = well fitted cell-killing curve with a large enough effect in the repeat runs, not every such curve was filed as active; also: nearly all actives have a fitted effect of over 50% in size)
In short: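 Multiplexed counter screen: viability of FXR-bla HEK 293T cells under agonist stimulation by chenodeoxycholic acid (50 uM, final) and test compound for 16 h at 37 C, measured by CellTiter-Glo luminescence in the reporter wells.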

[18] = molecular target: Vitamin D3 receptor (Homo sapiens) (UniProt P11473); test: qHTS assay to identify small molecule agonists of the vitamin D receptor (VDR) signaling pathway (AID 743222; calls by dose curve)
In short: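 Agonist mode, beta-lactamase reporter: fluorescence from LiveBLAzer B/G FRET substrate (2 h, room temperature) read after 16 h compound treatment at 37 C of VDR-bla cells, which were pre-incubated 4 h after seeding.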

[19] = molecular target: Vitamin D3 receptor (Homo sapiens) (UniProt P11473); test: qHTS assay to identify small molecule antagonists of the vitamin D receptor (VDR) signaling pathway (AID 743223; active = well fitted inhibition curve with a large enough effect in the signal ratio in the repeat runs, not every such curve was filed as active; the % refers to the signal ratio)
In short: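 Cells carrying a VDR-driven beta-lactamase reporter (VDR-bla) were co-treated with compound and 3 nM final 1alpha,25-dihydroxyvitamin D3 for 16 h at 37C; reporter activity was measured as FRET substrate fluorescence after 2 h at room temperature.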

[20] = molecular target: Peroxisome proliferator-activated receptor delta (Homo sapiens) (UniProt Q03181); test: qHTS assay to identify small molecule agonists of the peroxisome proliferator-activated receptor delta (PPARd) signaling pathway (AID 743212; calls by dose curve)
In short: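 Beta-lactamase reporter read by fluorescence (LiveBLAzer B/G FRET, 2 h, room temperature). Test agents, in DMSO, incubated at 37 C with PPARd-bla HEK293H cells.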

Chain of Peroxisome proliferator-activated receptor gamma (Homo sapiens) (P37231 whole entry, looked up): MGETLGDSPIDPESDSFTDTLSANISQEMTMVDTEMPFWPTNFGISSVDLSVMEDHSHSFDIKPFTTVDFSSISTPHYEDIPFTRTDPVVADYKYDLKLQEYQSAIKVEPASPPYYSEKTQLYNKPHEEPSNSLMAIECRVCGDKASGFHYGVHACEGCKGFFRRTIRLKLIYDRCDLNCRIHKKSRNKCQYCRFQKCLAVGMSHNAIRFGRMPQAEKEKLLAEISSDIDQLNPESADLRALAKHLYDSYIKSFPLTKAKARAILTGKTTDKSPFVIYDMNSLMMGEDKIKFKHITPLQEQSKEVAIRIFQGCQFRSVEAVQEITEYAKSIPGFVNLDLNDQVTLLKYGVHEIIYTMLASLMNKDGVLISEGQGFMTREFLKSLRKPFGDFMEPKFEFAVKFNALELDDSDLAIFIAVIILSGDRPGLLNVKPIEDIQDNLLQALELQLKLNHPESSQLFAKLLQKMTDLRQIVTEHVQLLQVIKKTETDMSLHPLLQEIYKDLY
Chain of Peroxisome proliferator-activated receptor delta (Homo sapiens) (Q03181 whole entry, looked up): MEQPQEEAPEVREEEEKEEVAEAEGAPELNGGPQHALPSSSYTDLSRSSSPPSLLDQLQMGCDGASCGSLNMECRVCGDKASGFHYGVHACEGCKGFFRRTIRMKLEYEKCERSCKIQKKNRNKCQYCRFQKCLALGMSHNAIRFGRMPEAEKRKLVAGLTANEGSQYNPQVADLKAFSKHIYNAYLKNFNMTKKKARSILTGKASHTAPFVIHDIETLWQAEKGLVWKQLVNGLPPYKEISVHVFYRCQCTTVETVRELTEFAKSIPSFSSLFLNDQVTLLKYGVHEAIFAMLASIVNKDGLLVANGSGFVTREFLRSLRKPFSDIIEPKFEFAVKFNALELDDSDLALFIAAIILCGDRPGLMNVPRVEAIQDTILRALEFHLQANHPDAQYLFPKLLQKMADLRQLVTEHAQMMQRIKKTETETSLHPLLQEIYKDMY
Chain of Aryl hydrocarbon receptor (Homo sapiens) (P35869 whole entry, looked up): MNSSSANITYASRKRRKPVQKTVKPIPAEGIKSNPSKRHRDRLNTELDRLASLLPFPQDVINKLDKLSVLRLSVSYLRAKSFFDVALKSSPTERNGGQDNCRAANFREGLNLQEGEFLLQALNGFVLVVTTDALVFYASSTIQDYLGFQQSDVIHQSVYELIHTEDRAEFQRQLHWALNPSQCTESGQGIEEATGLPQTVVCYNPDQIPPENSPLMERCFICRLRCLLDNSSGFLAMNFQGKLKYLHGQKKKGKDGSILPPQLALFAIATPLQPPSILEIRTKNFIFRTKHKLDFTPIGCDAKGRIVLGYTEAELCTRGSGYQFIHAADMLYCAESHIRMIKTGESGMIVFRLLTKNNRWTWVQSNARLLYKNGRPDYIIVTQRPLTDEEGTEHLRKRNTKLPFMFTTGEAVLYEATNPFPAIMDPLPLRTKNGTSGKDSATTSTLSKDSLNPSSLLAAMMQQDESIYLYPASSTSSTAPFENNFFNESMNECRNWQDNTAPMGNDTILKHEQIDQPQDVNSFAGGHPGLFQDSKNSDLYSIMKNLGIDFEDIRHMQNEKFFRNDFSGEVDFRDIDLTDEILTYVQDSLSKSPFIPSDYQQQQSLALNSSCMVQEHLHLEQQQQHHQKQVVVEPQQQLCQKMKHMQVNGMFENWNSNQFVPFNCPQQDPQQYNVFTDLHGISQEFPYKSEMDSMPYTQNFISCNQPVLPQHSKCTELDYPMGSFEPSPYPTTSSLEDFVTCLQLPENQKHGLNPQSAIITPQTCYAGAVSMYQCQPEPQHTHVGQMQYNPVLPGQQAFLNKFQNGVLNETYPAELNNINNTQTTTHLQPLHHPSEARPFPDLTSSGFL
Chain of Bile acid receptor (Homo sapiens) (Q96RI1 whole entry, looked up): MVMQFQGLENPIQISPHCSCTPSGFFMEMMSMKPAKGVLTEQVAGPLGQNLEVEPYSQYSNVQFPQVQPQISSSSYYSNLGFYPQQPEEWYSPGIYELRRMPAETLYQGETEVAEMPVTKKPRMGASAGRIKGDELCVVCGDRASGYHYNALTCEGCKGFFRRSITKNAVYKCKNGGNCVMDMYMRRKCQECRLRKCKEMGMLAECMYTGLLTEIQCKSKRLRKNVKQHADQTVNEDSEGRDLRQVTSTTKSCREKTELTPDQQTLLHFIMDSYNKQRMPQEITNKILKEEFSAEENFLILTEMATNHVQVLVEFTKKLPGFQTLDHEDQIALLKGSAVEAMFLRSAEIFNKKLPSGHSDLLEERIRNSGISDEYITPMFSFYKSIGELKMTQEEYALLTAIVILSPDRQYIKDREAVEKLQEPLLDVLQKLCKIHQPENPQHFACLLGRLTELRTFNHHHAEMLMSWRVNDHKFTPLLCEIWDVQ
Chain of Vitamin D3 receptor (Homo sapiens) (P11473 whole entry, looked up): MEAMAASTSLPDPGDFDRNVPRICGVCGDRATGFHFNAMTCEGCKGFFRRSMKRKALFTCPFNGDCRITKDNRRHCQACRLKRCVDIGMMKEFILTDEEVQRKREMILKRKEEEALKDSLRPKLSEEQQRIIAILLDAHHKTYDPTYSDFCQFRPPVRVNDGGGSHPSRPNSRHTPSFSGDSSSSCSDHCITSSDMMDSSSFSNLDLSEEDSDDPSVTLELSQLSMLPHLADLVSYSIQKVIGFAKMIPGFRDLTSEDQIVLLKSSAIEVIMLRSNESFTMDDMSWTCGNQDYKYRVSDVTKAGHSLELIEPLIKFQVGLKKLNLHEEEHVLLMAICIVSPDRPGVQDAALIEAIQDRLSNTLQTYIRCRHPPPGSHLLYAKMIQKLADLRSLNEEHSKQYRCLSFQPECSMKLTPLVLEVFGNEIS

SMILES | Potency [1] | Potency [2] | Potency [3] | Potency [4] | Potency [5] | Potency [6] | Potency [7] | Potency [8] | Potency [9] | Potency [10] | Potency [11] | Potency [12] | Potency [13] | Potency [14] | Potency [15] | Potency [16] | Potency [17] | outcome [18] | Potency [19] | Potency [20]
COC(=O)CCCCC(=O)OC | inactive | inactive | inactive | inactive | inactive | inactive | inactive | inactive | inactive | inactive | inactive | inactive | inactive | inactive | inactive | inactive | inactive | inactive | inactive | 
C=CC(C)(C)C | inactive | inactive | inactive | inactive |  |  | inactive | inactive | inactive | inactive | inactive | inactive | inactive |  | inactive |  | inactive | inactive | inactive | 
C1CCCNCC1 | inactive | inactive | inactive | inactive | inactive | inactive | inactive | inactive | inactive | inactive | inactive | inactive | inactive |  | inactive |  | inactive |  |  | 
O=c1c(O)c(-c2ccc(O)c(O)c2)oc2cc(O)cc(O)c12 | inactive | 61.2 µM (active) and 54.9 µM (active) and 61.1 µM (active) | inactive | inactive | inactive | inactive | inactive | inactive |  |  | inactive | inactive |  |  | inactive |  | inactive | inactive | inactive | 
N#CCC(=O)O | inactive | inactive | inactive | inactive | inactive | inactive | inactive | inactive | inactive | inactive | inactive | inactive | inactive |  | inactive |  | inactive | inactive | inactive | 
NC(N)=S | inactive |  | inactive | inactive | inactive | inactive | inactive | inactive | inactive |  | inactive | inactive |  | inactive | inactive | inactive | inactive | inactive | inactive | 
CC(COCC(C)OC(=O)c1ccccc1)OC(=O)c1ccccc1 (stereo not given) | inactive |  | inactive | inactive | inactive | inactive | inactive | inactive | inactive | inactive | inactive | inactive | inactive | inactive | inactive | inactive | inactive | inactive | inactive | inactive
Cc1ccc(C)c(S(=O)(=O)O)c1 | inactive | inactive |  | inactive |  | inactive | inactive | inactive | inactive | inactive | inactive | inactive | inactive |  | inactive |  | inactive | inactive | inactive | 
CCCCC(=O)O | inactive |  | inactive | inactive | inactive | inactive | inactive | inactive |  | inactive | inactive | inactive |  | inactive | inactive | inactive | inactive | inactive | inactive | 
CCCCCCCCC(=O)O | inactive | inactive |  |  |  | inactive | inactive | inactive | inactive | inactive | inactive | inactive | inactive |  | inactive |  | inactive |  |  | inactive
CC1=CC(=O)CC(C)(C)C1 | inactive | inactive |  | inactive | inactive | inactive | inactive | inactive |  |  | inactive | inactive | inactive |  | inactive |  | inactive | inactive | inactive | inactive
CC(=O)OCc1ccc2c(c1)OCO2 | inactive | inactive |  |  |  | inactive | inactive | inactive |  | inactive | inactive | inactive |  | inactive | inactive | inactive | inactive | inactive | inactive | 
CCCCCCC(=O)O | inactive | inactive | inactive |  |  | inactive | inactive | inactive |  | inactive | inactive | inactive | inactive | inactive | inactive | inactive | inactive | inactive | inactive | inactive
CCOC(=O)c1ccc(O)cc1 | inactive |  | inactive |  |  | inactive | inactive | inactive | inactive | inactive | inactive | inactive | inactive | inactive | inactive | inactive | inactive | inactive | inactive | inactive
CCc1cccc(O)c1 | inactive |  | inactive | inactive | inactive | inactive | inactive | inactive | inactive | inactive | inactive | inactive | inactive | inactive | inactive | inactive | inactive | inactive | inactive | 
CS(=O)(=O)c1ccc(Cl)cc1 | inactive | inactive |  |  |  | inactive | inactive | inactive |  | inactive | inactive | inactive | inactive |  | inactive |  | inactive | inactive | inactive | inactive
CN1CCCC1=O | inactive |  | inactive | inactive | inactive | inactive | inactive | inactive | inactive | inactive | inactive | inactive |  |  | inactive |  | inactive | inactive | inactive | 
O=C1O[C@H]([C@H](O)CO)C(O)=C1O | inactive |  | inactive | inactive | inactive | inactive | inactive | inactive |  |  | inactive | inactive |  |  | inactive |  | inactive |  |  | 
